Results from PubChem BioAssay AID1159580 (chemical genetic matrix, 2015).
In all, about 5,500 compounds went through this assay and about 2,000 (36%) were called active. Not shown: some 18% with an inconclusive outcome. Cut-off read from the data, not from the text of the source: active = normalized growth mostly below about 0.91 (no sharp cut-off); inconclusive = no clear call, values can overlap the other calls; inactive = mostly above about 0.92. The list shows a part of the results.

Assay: chemical genetic growth profiling, strain panel (AID 1159580);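 note: tested at 20 µM; growth read once vehicle control cultures reached saturation at 30 °C; 1 = growth at the plate median or of vehicle wells; lower values mean less growth of the strain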
Details: S. cerevisiae deletion strains, growth OD

Measured: normalized growth

C=C(C)C1Cc2c(ccc3c2OC2COc4cc(OC)c(OC)cc4C2C3=O)O1 (stereo unspecified)
inactive: locus YAL040C, strain CLN3, stronger effect = lower value 1.07 | locus YCL061C, strain MRC1 (second series), stronger effect = lower value 0.98 | locus YDR363W, strain ESC2, stronger effect = lower value 0.99 | locus YER002W, strain NOP16, stronger effect = lower value 0.992 | locus YNL153C, strain GIM3, stronger effect = lower value 0.942 | locus YNL175C, strain NOP13, stronger effect = lower value 0.955 | locus YNL197C, strain WHI3, stronger effect = lower value 0.979 | locus YNL224C, strain SQS1, stronger effect = lower value 0.964 | locus YNL322C, strain KRE1, stronger effect = lower value 0.98 | locus YOR083W, strain WHI5 (second series), stronger effect = lower value 0.958 | locus YPL055C, strain LGE1, stronger effect = lower value 1.01
